Results as given in PubChem BioAssay (EPA / NIEHS).
Where “and” joins values, the source holds several entries; their conditions need not be identical. Equal entries are not always repeated. The source holds several records for some structures; these can differ, active in one and inactive in another. Calls of active or inactive are those of the source. Rule for the calls: active = hit-call score of the fitted dose curve at least 0.9, where 1 is the maximum; inactive = score below 0.9.

Legend:
[1] = read-out: Vascular endothelial growth factor receptor 2 (Homo sapiens) (UniProt P35968); test: BSK_4H_VEGFRII: BioMAP Diversity Plus: 4H Assay for Vascular endothelial growth factor receptor 2 (VEGFR2) Biomarker Activity (AID 2283031); settings: primary human endothelial cells (HUVEC); actives raise or lower the signal;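 for AC50: cell-surface VEGFR2 protein level quantified by ELISA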
Outline: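 In this multiplexed HUVEC system, biomarker ELISA was performed after 24 h chemical exposure. Parallel SRB staining (TCA fixation, 560 nm) tracked cytotoxicity; DMSO served as baseline.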

[2] = read-out: Human Leukocyte Antigen - DR isotype (HLADR), HLA-DRA (gene 3122); test: BSK_BE3C_HLADR: BioMAP Diversity Plus: BE3C Assay for Human Leukocyte Antigen - DR isotype (HLADR) Biomarker Activity (AID 2283032); settings: primary human bronchial epithelial cells; actives raise or lower the signal
Outline: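 Signal came from an ELISA for HLA-DR in human bronchial epithelial primary cells harvested 24 h after treatment; gain- and loss-of-signal fitting used DMSO controls as reference.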

[3] = read-out: Vascular cell adhesion molecule 1 (VCAM1), VCAM1 (gene 7412); test: BSK_4H_VCAM1: BioMAP Diversity Plus: 4H Assay for Vascular cell adhesion molecule 1 (VCAM1) Biomarker Activity (AID 2283033); settings: primary human endothelial cells (HUVEC); actives raise or lower the signal
Outline: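 Endpoint derived from bidirectional fitting against DMSO controls of VCAM-1 ELISA signal in umbilical vein endothelial cells sampled at 24 h following treatment.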

[4] = read-out: Interferon-gamma inducible Protein 10 (IP10), CXCL10 (gene 3627); test: BSK_BE3C_IP10: BioMAP Diversity Plus: BE3C Assay for Interferon-gamma inducible Protein 10 (IP10) Biomarker Activity (AID 2283034); settings: primary human bronchial epithelial cells; actives raise or lower the signal
Outline: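 Using primary human bronchial epithelial cultures, the assay captures IP-10 by ELISA one day (24 h) after exposure. Parallel SRB staining of total protein flags overt cytotoxicity. Fits run bidirectionally relative to DMSO.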

[5] = read-out: Monokine induced gamma interferon (MIG), CXCL9 (gene 4283); test: BSK_BE3C_MIG: BioMAP Diversity Plus: BE3C Assay for Monokine induced gamma interferon (MIG) Biomarker Activity (AID 2283035); settings: primary human bronchial epithelial cells; actives raise or lower the signal
Outline: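 MIG level was determined by ELISA after 24 h chemical treatment of primary human bronchial epithelial cells. Values were fitted bidirectionally with DMSO as the negative control and activity baseline.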

[6] = read-out: Transforming growth factor beta 1 (TGFb1), TGFB1 (gene 7040); test: BSK_BE3C_TGFb1: BioMAP Diversity Plus: BE3C Assay for Transforming growth factor beta 1 (TGFb1) Biomarker Activity (AID 2283036); settings: primary human bronchial epithelial cells; actives raise or lower the signal
Outline: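 In this human primary bronchial epithelial system, an ELISA quantified TGF-b1 one day after dosing. Endpoint changes in either direction were fitted relative to DMSO.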

[7] = read-out: Plasminogen activator inhibitor-1 (PAI1), SERPINE1 (gene 5054); test: BSK_BE3C_PAI1: BioMAP Diversity Plus: BE3C Assay for Plasminogen activator inhibitor-1 (PAI1) Biomarker Activity (AID 2283037); settings: primary human bronchial epithelial cells; actives raise or lower the signal
Outline: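 PAI-1 biomarker levels in treated human bronchial epithelial cells are determined by ELISA at 24 h. Both increases and decreases relative to DMSO are fitted.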

[8] = read-out: urokinase plasminogen activator (uPA), PLAU (gene 5328); test: BSK_BE3C_uPA: BioMAP Diversity Plus: BE3C Assay for urokinase plasminogen activator (uPA) Biomarker Activity (AID 2283038); settings: primary human bronchial epithelial cells; actives raise or lower the signal
Outline: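 Using confluent primary human lung bronchial epithelial cultures, we dosed chemicals, waited 24 h, then ran a uPA ELISA, fitting bidirectionally against DMSO.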

[9] = read-out: Urokinase-type plasminogen activator receptor (uPAR), PLAUR (gene 5329); test: BSK_BE3C_uPAR: BioMAP Diversity Plus: BE3C Assay for Urokinase-type plasminogen activator receptor (uPAR) Biomarker Activity (AID 2283039); settings: primary human bronchial epithelial cells; actives raise or lower the signal
Outline: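 A uPAR ELISA serves as the readout, taken 24 h after treating primary human bronchial epithelial cells. Responses in either direction are fitted against DMSO, which defines baseline activity.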

[10] = read-out: Interleukin-6 (IL6), IL6 (gene 3569); test: BSK_CASM3C_IL6: BioMAP Diversity Plus: CASM3C Assay for Interleukin-6 (IL6) Biomarker Activity for (AID 2283040); settings: primary human coronary artery smooth muscle cells; actives raise or lower the signal

Measured: AC50

CN(C)[C@@H]1C(=O)C(C(N)=O)=C(O)[C@@]2(O)C(=O)C3=C(O)c4c(O)cccc4[C@@](C)(O)[C@H]3[C@H](O)[C@@H]12
active: [7] 3.97 µM
inactive: [1] | [2] | [3] | [4] | [5] | [6] | [7] | [8] | [9] | [10]

CCCOc1nn(C(=O)NS(=O)(=O)c2ccccc2C(=O)OC)c(=O)n1C
active: [9] 1.32 µM
inactive: [1] | [2] | [3] | [4] | [5] | [6] | [8] | [10]

COP(=O)(OC)OC(Br)C(Cl)(Cl)Br (centres undefined)
active: [1] 31.1 µM | [2] 27.7 µM | [3] 30.7 µM | [5] 30.8 µM | [6] 33.1 µM | [8] 32 µM | [9] 36.6 µM | [10] 31.2 µM

CSC1=N[C@@](C)(c2ccccc2)C(=O)N1Nc1ccccc1
inactive: [1] | [2] | [5] | [6] | [8] | [9] | [10]
active: [3] 9.4 µM

CCC(=O)Nc1ccc(Cl)c(Cl)c1
active: [4] 27.2 µM | [6] 3.97 µM
inactive: [1] | [2] | [3] | [5] | [8] | [9] | [10]

CN1COCN(Cc2cnc(Cl)s2)C1=N[N+](=O)[O-]
inactive: [1] | [2] | [3] | [4] | [5] | [6] | [8] | [9] | [10]

O=c1ccc(=O)[nH][nH]1
inactive: [1] | [2] | [3] | [5] | [6] | [7] | [8] | [9] | [10]

CCNc1nc(Cl)nc(NC(C)(C)C#N)n1
inactive: [1] | [2] | [3] | [4] | [5] | [6] | [7] | [8] | [9] | [10]

COP(=O)(OC)SCn1c(=O)oc2cc(Cl)cnc21
inactive: [1] | [3] | [5] | [6] | [7] | [8] | [9] | [10]
active: [2] 22 µM

CCOP(=O)(NC(C)C)Oc1ccc(SC)c(C)c1 (centres undefined)
active: [9] 5.54 µM
inactive: [1] | [2] | [3] | [5] | [6] | [7] | [8] | [10]

CCCCOC(=O)c1ccccc1C(=O)O
inactive: [1] | [2] | [3] | [5] | [6] | [7] | [8] | [9] | [10]

Cc1cc(C2CC2)nc(Nc2ccccc2)n1
active: [2] 5.17 µM
inactive: [1] | [3] | [4] | [5] | [6] | [8] | [9] | [10]

CCCCOC(=O)[C@@H](C)Oc1ccc(Oc2ccc(C#N)cc2F)cc1
inactive: [1] | [2] | [3] | [5] | [6] | [8] | [10]
active: [9] 0.811 µM

CCOP(=S)(OCC)Oc1ccc2c(C)c(Cl)c(=O)oc2c1
inactive: [1] | [2] | [3] | [5] | [6] | [8] | [9] | [10]

CN(C)NC(=O)CCC(=O)O
inactive: [1] | [2] | [3] | [4] | [5] | [6] | [7] | [8] | [9] | [10]

O=[N+]([O-])c1cc(C(F)(F)F)c(Cl)c([N+](=O)[O-])c1Nc1ncc(C(F)(F)F)cc1Cl
inactive: [1] | [10]
active: [1] 1.2 µM | [2] 1.52 µM and 3.78 µM | [5] 4.03 µM and 7.17 µM | [6] 2.51 µM and 9.94 µM | [8] 2.19 µM and 1.62 µM | [9] 7.71 µM and 8.37 µM | [10] 3.6 µM
